# Several values for one entry are separate records, joined by “and”; a condition that tells them apart may be missing. Equal entries are not always repeated. Screen size: about 5,500 compounds; about 2,000 (36%) were called active. Not shown: some 18% with an inconclusive outcome. This is one part of the list. Unmarked numbers belong to inactive results. No stated cut-off is given here; in the data, active means normalized growth mostly below about 0.91 (no sharp cut-off); inconclusive means no clear call, values can overlap the other calls; inactive means mostly above about 0.92.
# Assay: chemical genetic growth profiling, strain panel (AID 1159580);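 further: tested at 20 µM; growth read once vehicle control cultures reached saturation at 30 °C; 1 = growth at the plate median or of vehicle wells; lower values mean less growth of the strain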
# Details: S. cerevisiae deletion strains, growth OD
compound,measurement,setting,value
C=CC1=C(C)/C(=C/c2[nH]c(Cc3[nH]c(/C=C4\NC(=O)C(C)=C4C=C)c(C)c3CCC(=O)O)c(CCC(=O)O)c2C)NC1=O,normalized growth,"locus YAL013W, strain DEP1, active compounds read low",1.02
same,normalized growth,"locus YAL021C, strain ccr4, active compounds read low",0.949
same,normalized growth,"locus YAL026C, strain drs2, active compounds read low",0.982
same,normalized growth,"locus YAL030W, strain snc1, active compounds read low",0.996
same,normalized growth,"locus YBL061C, strain skt5, active compounds read low",0.993
same,normalized growth,"locus YBR009C, strain hhf1, active compounds read low",1.03
same,normalized growth,"locus YBR021W, strain FUR4, active compounds read low",1.02
same,normalized growth,"locus YBR023C, strain chs3, active compounds read low",0.993
same,normalized growth,"locus YBR171W, strain sec66, active compounds read low",0.982
same,normalized growth,"locus YBR229C, strain ROT2, active compounds read low",1.01
same,normalized growth,"locus YBR231C, strain swc5, active compounds read low",1
same,normalized growth,"locus YBR279W, strain paf1, active compounds read low",0.995
same,normalized growth,"locus YCL011C, strain gbp2, active compounds read low",0.984
same,normalized growth,"locus YCL016C, strain dcc1, active compounds read low",0.994
same,normalized growth,"locus YCL029C, strain bik1, active compounds read low",1.02
same,normalized growth,"locus YCL061C, strain MRC1, active compounds read low",0.978
same,normalized growth,"locus YCL069W, strain vba3, active compounds read low",0.986
same,normalized growth,"locus YCR088W, strain abp1, active compounds read low",0.98
same,normalized growth,"locus YDL005C, strain med2, active compounds read low",0.981
same,normalized growth,"locus YDL035C, strain GPR1, active compounds read low",1.02
same,normalized growth,"locus YDL040C, strain nat1, active compounds read low",0.979
same,normalized growth,"locus YDL074C, strain BRE1, active compounds read low",1.03
same,normalized growth,"locus YDL101C, strain DUN1, active compounds read low",1.01
same,normalized growth,"locus YDL134C, strain PPH21, active compounds read low",1.02
same,normalized growth,"locus YDL185W, strain tfp1, active compounds read low",1.01
same,normalized growth,"locus YDL192W, strain arf1, active compounds read low",1.02
same,normalized growth,"locus YDR001C, strain nth1, active compounds read low",0.979
same,normalized growth,"locus YDR069C, strain doa4, active compounds read low",0.998
same,normalized growth,"locus YDR101C, strain arx1, active compounds read low",1.03
same,normalized growth,"locus YDR137W, strain rgp1, active compounds read low",0.931
same,normalized growth,"locus YDR159W, strain sac3, active compounds read low",1.02
same,normalized growth,"locus YDR162C, strain NBP2, active compounds read low",1.04
same,normalized growth,"locus YDR195W, strain ref2",0.992
same,normalized growth,"locus YDR297W, strain sur2, active compounds read low",0.978
same,normalized growth,"locus YDR318W, strain mcm21, active compounds read low",1.02
same,normalized growth,"locus YDR334W, strain swr1, active compounds read low",0.955
same,normalized growth,"locus YDR335W, strain msn5, active compounds read low",0.974
same,normalized growth,"locus YDR388W, active compounds read low",1.02
same,normalized growth,"locus YDR392W, strain spt3, active compounds read low",0.916
same,normalized growth,"locus YDR502C, strain sam2, active compounds read low",1
same,normalized growth,"locus YEL003W, strain gim4, active compounds read low",0.981
same,normalized growth,"locus YEL037C, strain rad23, active compounds read low",0.984
same,normalized growth,"locus YEL061C, strain CIN8 (second series), active compounds read low",0.989
same,normalized growth,"locus YEL061C, strain CIN8, active compounds read low",1
same,normalized growth,"locus YER015W, strain faa2, active compounds read low",0.99
same,normalized growth,"locus YER016W, strain bim1, active compounds read low",0.992
same,normalized growth,"locus YER110C, active compounds read low",1.01
same,normalized growth,"locus YER111C, strain swi4, active compounds read low",1
same,normalized growth,"locus YER155C, strain BEM2 (second series), active compounds read low",1.02
same,normalized growth,"locus YER155C, strain BEM2, active compounds read low",1.01
same,normalized growth,"locus YER167W, strain BCK2, active compounds read low",1.01
same,normalized growth,"locus YFR010W, strain ubp6, active compounds read low",0.985
same,normalized growth,"locus YGL078C, strain dbp3, active compounds read low",1.04
same,normalized growth,"locus YGL086W, strain mad1, active compounds read low",1.03
same,normalized growth,"locus YGL167C, strain pmr1, active compounds read low",0.995
same,normalized growth,"locus YGL173C, strain kem1, active compounds read low",0.975
same,normalized growth,"locus YGL227W, strain vid30, active compounds read low",0.994
same,normalized growth,"locus YGL240W, strain doc1, active compounds read low",1.02
same,normalized growth,"locus YGL248W, strain PDE1, active compounds read low",1.02
same,normalized growth,"locus YGL253W, strain hxk2, active compounds read low",1.01
same,normalized growth,"locus YGR078C, strain PAC10, active compounds read low",1
same,normalized growth,"locus YGR135W, strain pre9, active compounds read low",0.993
same,normalized growth,"locus YGR252W, strain gcn5, active compounds read low",0.99
same,normalized growth,"locus YHR013C, strain ard1, active compounds read low",0.97
same,normalized growth,"locus YHR027C, strain rpn1, active compounds read low",0.987
same,normalized growth,"locus YHR030C, strain SLT2, active compounds read low",1.01 and 1.03
same,normalized growth,"locus YHR079C, strain IRE1 (second series), active compounds read low",1.01
same,normalized growth,"locus YHR079C, strain IRE1, active compounds read low",1.04
same,normalized growth,"locus YHR094C, strain hxt1, active compounds read low",1.01
same,normalized growth,"locus YHR129C, strain ARP1, active compounds read low",1
same,normalized growth,"locus YHR142W, strain chs7, active compounds read low",0.932
same,normalized growth,"locus YHR200W, strain rpn10, active compounds read low",1.02
same,normalized growth,"locus YIL066C, strain RNR3, active compounds read low",1.02
same,normalized growth,"locus YIL073C, strain SPO22, active compounds read low",1.15
same,normalized growth,"locus YIL125W, strain kgd1, active compounds read low",1.05
same,normalized growth,"locus YIR030C, strain dcg1, active compounds read low",1.02
same,normalized growth,"locus YJL092W, strain hpr5, active compounds read low",0.961
same,normalized growth,"locus YJL095W, strain BCK1 (second series), active compounds read low",0.994
same,normalized growth,"locus YJL095W, strain BCK1, active compounds read low",1.02 and 0.973
same,normalized growth,"locus YJL115W, strain asf1, active compounds read low",0.978
same,normalized growth,"locus YJL129C, strain trk1, active compounds read low",0.97
same,normalized growth,"locus YJL134W, strain LCB3, active compounds read low",1.01
same,normalized growth,"locus YJL154C, strain vps35, active compounds read low",0.982
same,normalized growth,"locus YJL164C, strain tpk1, active compounds read low",0.973
same,normalized growth,"locus YJL166W, strain qcr8, active compounds read low",0.997
same,normalized growth,"locus YJL168C, strain set2, active compounds read low",1.01
same,normalized growth,"locus YJL187C, strain SWE1 (second series), active compounds read low",0.998
same,normalized growth,"locus YJL187C, strain SWE1, active compounds read low",0.983
same,normalized growth,"locus YJR043C, strain POL32, active compounds read low",1.02
same,normalized growth,"locus YJR066W, strain TOR1, active compounds read low",1
same,normalized growth,"locus YJR075W, strain HOC1, active compounds read low",1.01
same,normalized growth,"locus YKL009W, strain mrt4, active compounds read low",1.16 [resistant] (active)
same,normalized growth,"locus YKL068W, active compounds read low",1.03
same,normalized growth,"locus YKL085W, strain MDH1 (second series), active compounds read low",1.04
same,normalized growth,"locus YKL085W, strain MDH1, active compounds read low",1.04
same,normalized growth,"locus YKL160W, strain elf1, active compounds read low",0.972
same,normalized growth,"locus YKR001C, strain vps1, active compounds read low",1.05
same,normalized growth,"locus YKR026C, strain gcn3, active compounds read low",0.986
same,normalized growth,"locus YKR091W, strain srl3, active compounds read low",0.982
same,normalized growth,"locus YLL001W, strain dnm1, active compounds read low",0.988
same,normalized growth,"locus YLL026W, active compounds read low",0.99
same,normalized growth,"locus YLL041C, strain sdh2, active compounds read low",0.979
same,normalized growth,"locus YLR027C, strain aat2, active compounds read low",0.979
same,normalized growth,"locus YLR039C, strain RIC1, active compounds read low",1
same,normalized growth,"locus YLR058C, strain SHM2, active compounds read low",1
same,normalized growth,"locus YLR102C, strain apc9, active compounds read low",1.02
same,normalized growth,"locus YLR113W, strain HOG1, active compounds read low",0.964
same,normalized growth,"locus YLR221C, strain rsa3, active compounds read low",0.966
same,normalized growth,"locus YLR258W, strain gsy2, active compounds read low",1
same,normalized growth,"locus YLR262C, strain YPT6 (second series), active compounds read low",0.963
same,normalized growth,"locus YLR262C, strain YPT6, active compounds read low",1.08
same,normalized growth,"locus YLR268W, strain sec22, active compounds read low",1.03
same,normalized growth,"locus YLR320W, strain mms22, active compounds read low",1.02
same,normalized growth,"locus YLR330W, strain CHS5, active compounds read low",1.01
same,normalized growth,"locus YLR342W, strain FKS1 (second series), active compounds read low",1.01
same,normalized growth,"locus YLR342W, strain FKS1, active compounds read low",0.992
same,normalized growth,"locus YLR357W, strain rsc2, active compounds read low",1.01
same,normalized growth,"locus YLR370C, strain arc18, active compounds read low",0.976
same,normalized growth,"locus YLR371W, strain rom2, active compounds read low",1.03
same,normalized growth,"locus YLR384C, strain iki3, active compounds read low",0.987
same,normalized growth,"locus YLR418C, strain cdc73, active compounds read low",1.03
same,normalized growth,"locus YML016C, strain PPZ1, active compounds read low",1
same,normalized growth,"locus YML032C, strain rad52, active compounds read low",1.03
same,normalized growth,"locus YML120C, strain ndi1, active compounds read low",0.961
same,normalized growth,"locus YML124C, strain tub3, active compounds read low",1.02
same,normalized growth,"locus YMR058W, strain fet3, active compounds read low",0.971
same,normalized growth,"locus YMR078C, strain ctf18, active compounds read low",1.04
same,normalized growth,"locus YMR125W, strain sto1, active compounds read low",1.02
same,normalized growth,"locus YMR129W, active compounds read low",0.988
same,normalized growth,"locus YMR205C, strain PFK2, active compounds read low",1.02
same,normalized growth,"locus YMR223W, strain ubp8, active compounds read low",1
same,normalized growth,"locus YMR231W, strain pep5, active compounds read low",0.99
same,normalized growth,"locus YMR263W, strain SAP30, active compounds read low",1
same,normalized growth,"locus YMR307W, strain GAS1, active compounds read low",0.968
same,normalized growth,"locus YNL067W, strain RPL9B, active compounds read low",0.999
same,normalized growth,"locus YNL071W, strain lat1, active compounds read low",0.988
same,normalized growth,"locus YNL183C, strain NPR1, active compounds read low",0.919
same,normalized growth,"locus YNL209W, strain ssb2, active compounds read low",0.987
same,normalized growth,"locus YNL233W, strain BNI4, active compounds read low",1.01
same,normalized growth,"locus YNL248C, strain rpa49, active compounds read low",0.938
same,normalized growth,"locus YNL250W, strain rad50, active compounds read low",1.01
same,normalized growth,"locus YNL271C, strain bni1, active compounds read low",1.03
same,normalized growth,"locus YNL298W, strain CLA4, active compounds read low",1.02
same,normalized growth,"locus YNL307C, strain MCK1, active compounds read low",1.01
same,normalized growth,"locus YNL322C, strain KRE1 (second series), active compounds read low",0.982
same,normalized growth,"locus YNL322C, strain KRE1, active compounds read low",1.01
same,normalized growth,"locus YNR049C, strain mso1, active compounds read low",0.981
same,normalized growth,"locus YNR052C, strain pop2, active compounds read low",1.01
same,normalized growth,"locus YOL012C, strain htz1",0.856
same,normalized growth,"locus YOL147C, strain pex11, active compounds read low",1.02
same,normalized growth,"locus YOR001W, strain rrp6, active compounds read low",0.951
same,normalized growth,"locus YOR061W, strain CKA2, active compounds read low",1.03
same,normalized growth,"locus YOR069W, strain VPS5, active compounds read low",1.01
same,normalized growth,"locus YOR070C, strain gyp1, active compounds read low",0.996
same,normalized growth,"locus YOR080W, strain dia2, active compounds read low",0.986
same,normalized growth,"locus YOR083W, strain WHI5, active compounds read low",0.94
same,normalized growth,"locus YOR106W, strain vam3, active compounds read low",0.951
same,normalized growth,"locus YOR136W, strain idh2, active compounds read low",1.02
same,normalized growth,"locus YOR144C, strain elg1, active compounds read low",1.01
same,normalized growth,"locus YOR184W, strain ser1, active compounds read low",1.07
same,normalized growth,"locus YOR231W, strain MKK1, active compounds read low",1.03
same,normalized growth,"locus YOR265W, strain rbl2, active compounds read low",0.985
same,normalized growth,"locus YOR270C, strain vph1, active compounds read low",0.971
same,normalized growth,"locus YOR290C, strain snf2, active compounds read low",1.01
same,normalized growth,"locus YOR316C, strain cot1, active compounds read low",1.02
same,normalized growth,"locus YPL051W, strain arl3, active compounds read low",0.969
same,normalized growth,"locus YPL055C, strain LGE1, active compounds read low",0.995
same,normalized growth,"locus YPL078C, strain atp4, active compounds read low",0.939
same,normalized growth,"locus YPL106C, strain sse1, active compounds read low",0.949
same,normalized growth,"locus YPL240C, strain hsp82, active compounds read low",0.982
same,normalized growth,"locus YPL241C, strain CIN2, active compounds read low",1.01
same,normalized growth,"locus YPL256C, strain CLN2, active compounds read low",1.06
same,normalized growth,"locus YPR119W, strain clb2, active compounds read low",1.01
same,normalized growth,"locus YPR163C, strain tif3, active compounds read low",1.02
same,normalized growth,"locus YPR167C, strain met16, active compounds read low",1.02
same,normalized growth,"strain wtn01, active compounds read low",1.04

# — PubChem BioAssay AID1159580 (chemical genetic matrix, 2015)
